Compound activity: PubChem BioAssay, several laboratories
CYP2C19 activ: cytochrome P450 2C19 (human) activation. P33261. recombinant CYP2C19, luciferin-H EGE luminescence; active compounds read high; 0 = fully inhibited enzyme, 1 = untreated enzyme. activation factor at 5 µM. 96,000 tested, under 10 active. AID 1025;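 active = activation factor of at least 2 at 5 µM in the primary screen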;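 note: 0 = wells with 2.5 mM tranylcypromine and 1 = vehicle-only wells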
CYP2C9 act: activators of human CYP2C9 | actives 1.4% (n = 96,000) | recombinant CYP2C9, luciferin-H conversion, luminescence; active compounds read high; factor 1 = untreated enzyme, 0 = blocked | P11712 | activation factor at 5 µM;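 active = activation factor of 2 or more for CYP2C9 at a 5 µM dose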;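 note: 0 = sulfaphenazole-blocked wells and 1 = vehicle-only wells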
Target sequence (P11712 whole entry, looked up): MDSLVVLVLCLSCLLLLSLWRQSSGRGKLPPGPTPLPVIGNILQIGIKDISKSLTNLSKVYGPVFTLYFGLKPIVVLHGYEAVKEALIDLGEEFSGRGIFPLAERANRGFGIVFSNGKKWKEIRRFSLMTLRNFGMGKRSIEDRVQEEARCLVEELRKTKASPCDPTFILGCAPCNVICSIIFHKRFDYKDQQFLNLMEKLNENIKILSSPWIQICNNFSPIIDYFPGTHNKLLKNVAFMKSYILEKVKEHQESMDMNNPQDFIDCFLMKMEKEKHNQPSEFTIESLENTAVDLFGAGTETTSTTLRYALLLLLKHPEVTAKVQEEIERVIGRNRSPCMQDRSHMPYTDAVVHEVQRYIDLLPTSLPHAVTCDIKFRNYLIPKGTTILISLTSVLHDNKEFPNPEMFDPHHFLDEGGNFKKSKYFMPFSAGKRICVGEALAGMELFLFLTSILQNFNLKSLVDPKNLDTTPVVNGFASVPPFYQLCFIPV
MRP reversal: MRP-mediated drug resistance reversal; H69AR cells + 2 uM doxorubicin, CellTiter-Glo, 72 h; AID 602; actives 0.04% (n = 85,000); differential viability (reversal), % at 10 µM;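 active = viability drop by adding the cancer drug above about 55%, with treated viability meeting a 40% cutoff, limit read from the data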;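 note: viability without doxorubicin minus viability with 2 µM doxorubicin for each compound; larger differential means the compound sensitizes cells more to doxorubicin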
CYP2C19 inh: human CYP2C19 inhibition; P33261; inhibition, % at 5 µM; CYP2C19 Supersomes, luciferin-H EGE luminescence, 30 min; AID 778; actives 21% (n = 96,000);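 active = CYP2C19 inhibition above a set limit at 5 µM in the primary screen, cut at about 50% in these data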;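 note: plate controls were negative control wells for no effect and 2.5 mM tranylcypromine positive control for full effect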
CYP2C9 inh: inhibitors of human CYP2C9. P11712. CYP2C9 Supersomes, luciferin-H conversion, luminescence. inhibition, % at 5 µM. actives 20% (n = 96,000);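 active = blocking of liver enzyme CYP2C9 beyond about 50% at 5 µM, limit read from the data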
MRP1 act: MRP-1 activation; H69AR cells + doxorubicin, viability rescue, CellTiter-Glo; viability increase, % at 10 µM; actives 0.61% (n = 140,000); AID 799;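 active = viability gain under doxorubicin at or above a set limit, the compound median plus 3 SD, cut at about 4.7% in these data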;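 note: MRP-1 overexpressing cells given doxorubicin 25 µM after compound pretreatment; 18-22 h compound pretreatment then 72 h with doxorubicin before readout; 0% = doxorubicin-only wells and 100% = vehicle-treated cells without doxorubicin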
An asterisk follows results filed as active; . = not tested or not shown. This is a sample that favours compounds with a hit; in the whole collection about 21% have one here.

SMILES	CYP2C19 activ	CYP2C9 act	MRP reversal	CYP2C19 inh	CYP2C9 inh	MRP1 act
COc1ccccc1S(=O)(=O)Cc1ccc(C(=O)NCCN(C)C)o1	.	.	6	.	.	.
Cc1cccc(N2CCN(C(=O)Cc3ccc(-n4c(=O)[nH]c5ccsc5c4=O)cc3)CC2C)c1 (centres undefined)	.	.	.	.	.	-1
Cc1cc(=O)n(C)c(=O)n1CC(=O)N1CCCCCC1	1.1	1.1	5	-15	-8	-1
Cc1cccc2sc(NC(=O)c3cccc(S(=O)(=O)N4CCc5ccccc54)c3)nc12	.	.	.	.	.	-2
COc1ccc(Cn2ccc(=O)c(Cc3c(Cl)cccc3Cl)c2C)cc1	0.2	1.1	.	77*	-8	-1
COc1ccccc1C(=O)NC(=S)Nc1ccc(S(=O)(=O)N2CCN(C)CC2)cc1	.	.	.	.	.	0
COC(=O)CCN(C1CCCCC1)S(=O)(=O)c1ccc(S(=O)(=O)NC2CCCCC2)cc1	0	0	-3	97*	100*	-1
CNC(=S)Nc1ccc(C)cc1	.	.	.	.	.	11*
CCOC(=O)N1CCN(S(=O)(=O)c2cccc3ccc(C)nc23)CC1	0.3	1.7	18	66*	-69	-1
O=C(NCCN=C1NS(=O)(=O)c2ccccc21)c1ccncc1	1	0.5	7	0	51*	1
C=CCn1c(SCC(=O)NCc2ccc3c(c2)OCO3)nnc1C1CCCCC1	0.5	0.4	11	53*	58*	0
Cc1ccc(CN2CCN(/N=C/c3ccc(C)s3)CC2)cc1	.	.	.	.	.	2
O=C(NCc1ccccc1)C(c1ccccc1)N(Cc1cccs1)C(=O)c1cnccn1 (centres undefined)	0.4	0.7	.	62*	25	-5
CC(CC(=O)Nc1cc([N+](=O)[O-])ccc1Cl)c1ccccc1 (centres undefined)	0.5	0.9	.	51*	7	-1
O=c1[nH]c(-c2ccco2)nc2sc3c(c12)CCCC3	.	.	.	.	.	-1
CCc1nnc(NC(=O)CSc2nc3c(cc2C#N)CCC3)s1	1	0.9	-3	5	6	0
COc1ccc(CNC(=S)Nc2cc(C)ccc2C)cc1	0	0.8	.	98*	16	-1
O=P1(c2ccccc2)C=Cn2c1cc1c2CCCC1 (centres undefined)	.	.	9	.	.	-2
CC1CCN(CC(=O)N2c3ccccc3CCc3ccccc32)CC1	.	.	.	.	.	-2
CCC(=O)Nc1ccccc1C(=O)C(=O)Nc1ccccc1	.	.	.	.	.	-1
N#C/C(=C(/O)CSc1ccccc1C(=O)O)c1nc2ccccc2s1	1.1	0.9	.	-7	8	1
COc1cccc(-c2nc(CS(=O)CC(=O)NC3CCCC3)c(C)o2)c1 (centres undefined)	0.7	0.4	12	30	57*	-2
COC(=O)c1sc(N)c(C(=O)OC)c1CSc1nnnn1C	0.1	0.5	2	92*	55*	-3
Cc1ccc(C(C)C)cc1S(=O)(=O)NCc1cccnc1	0.2	0.4	-5	78*	62*	-1
C#CCOc1ccc(/C=N/O)cc1Cl	.	.	.	.	.	-3
SMILES	CYP2C19 activ	CYP2C9 act	MRP reversal	CYP2C19 inh	CYP2C9 inh	MRP1 act
O=S(=O)(C(=CNc1ccccc1)S(=O)(=O)c1ccccc1)c1ccccc1	.	.	.	.	.	0
O=C1CC(c2cccs2)Cc2nc(NCC3CCCO3)ncc21 (centres undefined)	0.1	0.3	.	85*	74*	-1
COc1ccc(S(=O)(=O)N(C)c2ccc(C(=O)N3CCOCC3)cc2)cc1	0.9	0.9	6	8	8	-1
Nc1ncncc1-c1ccc([N+](=O)[O-])cc1	1	1.1	.	-1	-12	-1
Cc1cccc(N2CCN(C(=O)c3cc4c(=O)n(C)c5ccccc5c4n3C)CC2)c1C	1.1	1.1	14	-8	-14	0
CC(=O)N1CCN(c2ccc(NC(=O)COc3ccc(Cl)cc3Cl)cc2)CC1	0.8	0.8	-11	17	18	-4
COC(=O)c1ccccc1Oc1nc(Cl)cc(OC)n1	.	.	.	.	.	-2
Nn1c(SCc2cccc(C(F)(F)F)c2)nnc1-c1ccco1	0.1	1.6	9	94*	-61	-1
Fc1ccc(C[n+]2csc3ccccc32)cc1	0.6	0.4	.	42	60*	-3
COc1c(OC(C)=O)ccc(/C=C/c2ccc3ccccc3n2)c1[N+](=O)[O-]	0.1	0.7	.	89*	27	-2
CCCOc1ccc(N2C(=O)CC(N3CCC(c4nncn4CC)CC3)C2=O)cc1 (centres undefined)	0.8	0.4	2	15	64*	0
CCOC(=O)c1c(NC(=O)Cc2cccs2)sc(C(=O)NC2CCCCC2)c1C	0.7	0.3	.	33	71*	-5
CCC(=O)NC(Nc1ncc(C)s1)(C(=O)OC)C(F)(F)F (centres undefined)	.	.	-6	.	.	2
Cc1ccc(NC(=O)C(C)c2ccc(-c3ccccc3)c(F)c2)cc1 (centres undefined)	0.5	0	.	48	96*	-1
CN(C)c1cccc(NC(=O)Cc2ccc(F)cc2)c1	0	0.4	5	98*	62*	-3
Cc1cc(C)cc(NC(=S)N2CCN(CCO)CC2)c1	.	.	.	.	.	0
CCOc1ccc(-c2nnc3ccc(SCC(=O)N4CCCCC4)nn23)cc1	1	0.7	4	5	29	.
Cc1cc(N/C=C/C(=O)c2ccc(Br)cc2)no1	.	.	-6	.	.	0
O=C(O)C1C2C=CC(C2)C1C(=O)NCCCn1ccnc1 (centres undefined)	0.1	0.3	0	88*	67*	-1
CCSc1nc(-c2ccc(OC)cc2)n(-c2nc3ccccc3s2)n1	0.9	0.5	-12	12	54*	-1
COc1cccc(C2CC(c3ccccc3)n3ncnc3N2)c1 (centres undefined)	0.5	0.8	-13	51*	24	-3
O=C(NC1CCCC1)C(c1ccccc1F)N(C(=O)Cc1cccs1)c1ccc2c(c1)OCCO2 (centres undefined)	.	.	.	.	.	-2
Cc1c(NC(=O)c2ccc3c(c2)OCO3)c(=O)n(-c2ccccc2)n1C	1	1.1	2	-4	-7	-3
CCOc1cc(Cl)c(NC(=O)c2ccco2)cc1OCC	.	.	.	.	.	0
Cc1ccc(C2=N/C(=C\N(C)C)C(=O)O2)cc1	0.9	1.1	.	5	-8	1
CCOCCn1c(SCc2ccc(F)cc2)nc2c1c(=O)[nH]c(=O)n2C	1	1	18	3	-2	-1
